PubChem BioAssay (NCI)
The panel holds about 83,000 compounds, 20% with a hit somewhere; the sample as a whole holds those more often.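 Values shown are percent growth following 48 h exposure of cells in 96-well plates to a single concentration of compound; below 10 was considered active.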 Active and inactive are the calls of the source.

How the values were obtained:
Test in all cases: NCI-60 one-dose screen, 48 h (100 = growth as untreated, 0 = no growth, -100 = all killed)
NCI-H23 lung = details: 10 µM unless noted
786-0 renal = details: 10 µM unless noted
DU-145 prostate = details: 10 µM unless noted
SF-268 CNS = details: 10 µM unless noted
SF-539 CNS = details: 10 µM unless noted
M14 melanoma = details: 10 µM unless noted
HCT-15 colon = details: 10 µM
UACC-62 melanoma = details: 10 µM unless noted
LOX IMVI melanoma = details: 10 µM unless noted
SK-MEL-28 melanoma = details: 10 µM unless noted
ACHN renal = details: 10 µM unless noted
OVCAR-5 ovarian = details: 10 µM unless noted
OVCAR-3 ovarian = details: 10 µM unless noted
NCI/ADR-RES ovarian = details: 10 µM unless noted
T-47D breast = details: 10 µM unless noted
MDA-MB-435 melanoma = details: 10 µM unless noted
SW-620 colon = details: 10 µM unless noted
MCF7 breast = details: 10 µM unless noted
KM12 colon = details: 10 µM unless noted
MDA-MB-231 breast = details: 10 µM unless noted

Measured: growth

CCCCCCCC(=O)OCC/C=C/C1OC1C1OC(=O)/C=C\C=C\c2nc(oc2C)/C=C(/C)CCC2OC2C1OC(=O)NC(C)=O (stereo not given)
active: NCI-H23 lung -59.1% | 786-0 renal -53.8% | DU-145 prostate -74.5% | SF-268 CNS 5.33% | SF-539 CNS -34.1% | M14 melanoma -20.4% | HCT-15 colon -5.6% | UACC-62 melanoma -49.6% | LOX IMVI melanoma -21.6% | SK-MEL-28 melanoma -15.3% | ACHN renal -16.8% | OVCAR-5 ovarian -22% | OVCAR-3 ovarian 5.74% | NCI/ADR-RES ovarian -33.8% | T-47D breast -42.6% | MDA-MB-435 melanoma 3.24% | SW-620 colon -65.4% | MCF7 breast -39.3% | KM12 colon -74%

Oc1c(Br)cc(Br)cc1Br.[Cu+2]
inactive: NCI-H23 lung 104% | 786-0 renal 115% | DU-145 prostate 108% | MDA-MB-231 breast 111% | SF-268 CNS 105% | SF-539 CNS 107% | M14 melanoma 103% | HCT-15 colon 108% | UACC-62 melanoma 109% | LOX IMVI melanoma 89% | SK-MEL-28 melanoma 101% | ACHN renal 105% | OVCAR-5 ovarian 120% | OVCAR-3 ovarian 109% | NCI/ADR-RES ovarian 105% | T-47D breast 119% | MDA-MB-435 melanoma 105% | SW-620 colon 99.2% | MCF7 breast 101% | KM12 colon 98.1%

CCOc1c(Cl)cc(CNC(C)C(O)c2ccccc2)cc1OC (stereo not given)
inactive: NCI-H23 lung 80.4% | 786-0 renal 89.1% | DU-145 prostate 57% | MDA-MB-231 breast 59.9% | SF-268 CNS 66.8% | SF-539 CNS 82.8% | M14 melanoma 57.4% | HCT-15 colon 47.1% | UACC-62 melanoma 63.2% | LOX IMVI melanoma 57.1% | SK-MEL-28 melanoma 41.5% | ACHN renal 76.8% | OVCAR-5 ovarian 103% | OVCAR-3 ovarian 67.4% | NCI/ADR-RES ovarian 50.9% | T-47D breast 86% | SW-620 colon 43.4% | MCF7 breast 42.9% | KM12 colon 55.3%
active: MDA-MB-435 melanoma 1.97%

CC12CC[C@H](O)C=C1/C(=N/O)CC1C2CCC2(C)C1CC[C@@H]2O (stereo not given in full)
inactive: NCI-H23 lung 103% | 786-0 renal 80.1% | MDA-MB-231 breast 108% | SF-539 CNS 100% | M14 melanoma 95.7% | HCT-15 colon 97.9% | UACC-62 melanoma 94.3% | LOX IMVI melanoma 94.3% | SK-MEL-28 melanoma 103% | ACHN renal 95.5% | OVCAR-5 ovarian 96.2% | NCI/ADR-RES ovarian 101% | T-47D breast 77.6% | MDA-MB-435 melanoma 90.7% | MCF7 breast 85.6%

Cc1cccc(N=C2c3cc([N+](=O)[O-])ccc3-c3c2cc([N+](=O)[O-])cc3[N+](=O)[O-])c1
active: T-47D breast -25.1% | SW-620 colon -54.9%
inactive: NCI-H23 lung 56.5% | 786-0 renal 60% | DU-145 prostate 88% | MDA-MB-231 breast 60.2% | SF-268 CNS 58.7% | SF-539 CNS 97.7% | M14 melanoma 69.4% | HCT-15 colon 34.2% | UACC-62 melanoma 77.5% | LOX IMVI melanoma 39.3% | SK-MEL-28 melanoma 97.2% | ACHN renal 59.3% | OVCAR-5 ovarian 99.4% | OVCAR-3 ovarian 50.4% | NCI/ADR-RES ovarian 56.5% | MDA-MB-435 melanoma 45% | MCF7 breast 21.3% | KM12 colon 52.4%

Cc1cc(CCl)c(C)cc1CCl
inactive: NCI-H23 lung 55.4% | 786-0 renal 36.9% | MDA-MB-231 breast 108% | SF-268 CNS 41.9% | M14 melanoma 45.1% | HCT-15 colon 75.2% | UACC-62 melanoma 60.6% | LOX IMVI melanoma 28% | SK-MEL-28 melanoma 77.7% | OVCAR-5 ovarian 141% | NCI/ADR-RES ovarian 62% | MDA-MB-435 melanoma 76.5% | SW-620 colon 59.9%
active: DU-145 prostate 1.11% | OVCAR-3 ovarian 2.57% | MCF7 breast 7.03% | KM12 colon -43.7%

CC(C)OC(=S)[S-].[Au+].c1ccc([PH+](c2ccccc2)c2ccccc2)cc1
active: 786-0 renal 2.78% | MDA-MB-231 breast -14.3% | SF-539 CNS 7.83% | HCT-15 colon -14.2% | UACC-62 melanoma 0.794% | LOX IMVI melanoma -64.9% | ACHN renal 0.723% | OVCAR-3 ovarian -43% | SW-620 colon -59.2% | MCF7 breast 2.73%
inactive: NCI-H23 lung 42.4% | DU-145 prostate 50% | SF-268 CNS 18.2% | M14 melanoma 11.5% | SK-MEL-28 melanoma 16.5% | OVCAR-5 ovarian 73.9% | NCI/ADR-RES ovarian 67.6% | MDA-MB-435 melanoma 30.3% | KM12 colon 69.4%

CC(=O)Nc1ccc(Cc2ccc(NC(C)=O)cc2)cc1
inactive: NCI-H23 lung 107% | 786-0 renal 101% | DU-145 prostate 130% | MDA-MB-231 breast 105% | SF-268 CNS 117% | SF-539 CNS 104% | M14 melanoma 99.9% | HCT-15 colon 107% | UACC-62 melanoma 107% | LOX IMVI melanoma 99.8% | SK-MEL-28 melanoma 109% | ACHN renal 101% | OVCAR-5 ovarian 90.7% | OVCAR-3 ovarian 119% | NCI/ADR-RES ovarian 95.9% | T-47D breast 103% | MDA-MB-435 melanoma 106% | SW-620 colon 117% | MCF7 breast 99.8% | KM12 colon 139%
